Measured values from PubChem BioAssay AID540263 (National Center for Advancing Translational Sciences (NCATS), 2011).
The whole screen tested about 340,000 compounds, of which about 100 (0.029%) were called active. Roughly 8% stayed inconclusive and do not appear here. The sample as a whole holds a higher share of actives than the screen did. A number with no mark means an inactive call. Calls follow the shape of the full dose curve. Where a SMILES comes first, the peptide text is derived from it. [ ]: non-standard residue; d: D form. ξ: configuration not given here. Ac5c = NC1(C(=O)O)CCCC1; ξS = NC(CO)C(=O)O

biological target: Importin subunit beta-1 (Homo sapiens) (UniProt Q14974); experiment: qHTS Assay for Inhibitors of Rango (Ran-regulated importin-beta cargo) - Importin beta complex formation; conditions: Rango CFP/YFP FRET sensor + importin beta, 45 min; series mostly up to 92.2 µM; inhibition of complex formation: at the top concentration;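 also: 0% = DMSO wells and 100% = buffer wells lacking importin beta; nearly all actives have a fitted effect of over 15% in size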
Sequence (Q14974 whole entry, looked up): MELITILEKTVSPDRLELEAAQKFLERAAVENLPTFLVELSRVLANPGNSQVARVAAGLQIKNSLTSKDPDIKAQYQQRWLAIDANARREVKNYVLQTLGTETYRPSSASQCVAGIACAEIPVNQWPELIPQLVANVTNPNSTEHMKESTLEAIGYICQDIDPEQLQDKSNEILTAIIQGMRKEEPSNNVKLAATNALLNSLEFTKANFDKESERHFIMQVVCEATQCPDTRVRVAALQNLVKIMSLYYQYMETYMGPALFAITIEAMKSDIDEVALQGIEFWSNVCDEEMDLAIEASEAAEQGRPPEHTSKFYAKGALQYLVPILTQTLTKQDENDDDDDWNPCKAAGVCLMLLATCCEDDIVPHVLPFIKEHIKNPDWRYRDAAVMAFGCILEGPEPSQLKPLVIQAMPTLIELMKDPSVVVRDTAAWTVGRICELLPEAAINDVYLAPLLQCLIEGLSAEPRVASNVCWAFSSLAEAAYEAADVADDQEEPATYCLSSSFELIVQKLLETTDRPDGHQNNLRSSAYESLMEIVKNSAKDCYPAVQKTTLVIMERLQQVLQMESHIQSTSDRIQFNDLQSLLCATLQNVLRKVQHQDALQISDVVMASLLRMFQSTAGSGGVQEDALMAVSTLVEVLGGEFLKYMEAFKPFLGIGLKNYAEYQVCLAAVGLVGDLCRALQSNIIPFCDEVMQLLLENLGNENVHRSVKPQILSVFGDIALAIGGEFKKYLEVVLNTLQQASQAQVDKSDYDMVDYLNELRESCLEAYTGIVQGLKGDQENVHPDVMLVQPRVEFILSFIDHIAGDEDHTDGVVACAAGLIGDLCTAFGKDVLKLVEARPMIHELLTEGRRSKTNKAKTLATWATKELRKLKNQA
Text: NIH Molecular Libraries Probe Production Centers Network [MLPCN] NIH Chemical Genomics Center [NCGC] MLPCN Grant: R03 MH090808-01A1 Assay Submitter (PI): Petr Kalab NCGC Assay Overview: The small GTPase Ran regulates transport of macromolecules between the nucleus and the cytoplasm (nuclear transport) and has important functions in mitotic spindle assembly, nuclear envelope (NE) formation and nuclear pore complex (NPC) assembly. RanGTP gradient is thought to promote spindle assembly by providing a spatial clue to microtubule nucleation and Aurora A activation. Because the localized release and binding of importin alpha cargo relays this spatial clue to SAFs, inhibitors of the Rango - importin beta complex can then be used in further understanding their role in cell cycle specifically in mitosis progression. […] Activation of Aurora A has been linked to different types of cancer and a number of Aurora kinase inhibitors are being developed as potential canter therapeutics therefore, identified inhibitors of this complex could be developed into potential anti-mitotic probes for cancer treatment. Purified recombinant proteins Rango and importin beta were provided by the assay submitter. The assay used a fluorescence resonance energy transfer (FRET) Rango biosensor that contains the IBB of human snurportin 1 flanked by yellow fluorescent protein (EYFP) at the amino terminus and cerulean CFP10 at the carboxy terminus. […] Inhibitors will therefore be identified based on the ability to interfere with the FRET signal decrease. DMSO treated and no importin beta (buffer only) wells were used as negative and positive controls respectively. FRET readings were obtained at two time points. FRET reading prior to importin beta addition (pre-read) were used flag potential compound interference; FRET reading after importin beta addition (post-read) were used to identify inhibitors using the FRET ratio parameter.
NCGC Assay Protocol Summary: Two and a half uL/well of Rango-buffer solution (50 nM Rango, 1x PBS, 1mM DTT, 0.02% Tween-20, 0.1% BSA final concentrations) was dispensed into 1536-well assay plates (Greiner, solid black medium-binding plates) with Aurora Discovery BioRAPTR Flying Reagent Dispenser (FRD; Beckton-Dickenson). Compound solution (23 nL) was transferred to the assay plate using Kalypsys pin tool equipped with a 1536-pin tool and incubated at room temperature for 5 min followed by a FRET pre-read using the PerkinElmer Envision plate reader. Two and a half uL/well of Importin beta - buffer solution (0.125 microM importin beta, 1x PBS, 1mM DTT, 0.02% Tween-20, 0.1% BSA final concentrations) were then added and incubated at room temperature giving a final reaction volume of 5uL. After 45min FRET post-read was obtained via the Envision plate reader using the same optics and settings as the pre-read (CFP/YFP optimized dual optical module D450/D505; excitation mirror CFP 430/24 nm; and emission filters CFP 486/10 nm and YFP 530/10 nm).

Row | SMILES | inhibition of complex formation [%]
1 | CN1CCC(N(C)C(=O)c2ccc(Cl)c(S(=O)(=O)Nc3ccc(Cl)cc3)c2)CC1 | 0.197
2 | O=C1CC(C(=O)O)NC(=S)N1 (centres undefined) | -2.32
3 | Cc1ccc(C)c(S(=O)(=O)N(C)c2ccc(OC(=O)C3CCN(C(=O)c4ccc(F)cc4)CC3)cc2)c1 | 0.0057
4 | COc1ccc(C(=O)Nc2cccc(/C=C(/CCC(=O)O)c3nc4ccccc4s3)c2)cc1 | 1.46
5 | O=C1COc2c1ccc(O)c2O | 7.6
6 | COc1ccc(-c2nnc(-c3ccc4ccccc4c3)o2)cc1 | 0.838
7 | CC(=O)c1cccc(-c2ccc(CN3C(CC(C)C)C(=O)N(Cc4cn(CC5CCCCC5)nn4)CCS3(=O)=O)cc2)c1 (centres undefined) | 0.492
8 | Cn1c(N)cc(=O)n(C)c1=S | 1.95
9 | Nc1ccc2[nH]c(=S)sc2c1 | 1.37
10 | Cc1nc(N)sc1-c1ccccc1 | 0.85
11 | COc1ccc(Nc2ccc3ccccc3c2)cc1 | -0.857
12 | O=C(CCC(=O)N1CCN(S(=O)(=O)c2ccc(Cl)cc2)CC1)NCc1cccc(C(F)(F)F)c1 | -4.66
13 | CCOC(=O)C(CO)NC(=O)C1(NC(C)=O)CCCC1 (centres undefined) (Ac-[Ac5c]-[ξS]-OEt) | 3.58
14 | CCN1CCC(O)(/C=C/c2ccc(C)cc2)C(C(=O)/C=C/c2ccc(C)cc2)C1 (centres undefined) | 9.28
15 | COC(=O)Cc1c(-c2[nH]c3ccccc3c2CC(=O)OC)[nH]c2ccccc12 | -5.91
16 | CC1(C)C(=O)CCC2(C)C1=CCC1C2C(=O)CC2(C)C1CCC2(O)C(=O)CO (centres undefined) | 2.32
17 | C#CCOCCOCCOCCNc1nc(N2CCOCC2)nc(N2CCN(C(=O)[C@H](Cc3ccc(O)cc3)n3cc(CCO)nn3)CC2)n1 | -0.365

Row | SMILES | inhibition of complex formation [%]
18 | CSc1ncnc2c1ncn2CC(=O)C1CCC2C3CCC4=CC(=O)CCC4(C)C3CCC12C (centres undefined) | -1.96
19 | COc1ccc(/C=C/C(=O)OCC(=O)N2CCN(S(=O)(=O)c3ccc(C)cc3C)CC2)cc1OC | -0.829
20 | CN(C)c1ccc(CSc2ccccc2)cc1 | -3.62
21 | Cc1cccc(CC2(O)C(=O)Nc3ccccc32)n1 (centres undefined) | -4.17
22 | O=C(Cc1ccc(NC(=O)C2CCCN(C(=O)CCc3ccccc3)C2)cc1)Nc1ccc(C(=O)N2CCOCC2)cc1 (centres undefined) | 5.08
23 | O=C(Cc1ccc(S(=O)(=O)N2CCOCC2)s1)Nc1ccc(Br)c(C(F)(F)F)c1 | -0.992
24 | CN(CCc1ccccc1)C(=O)c1cccc(NC(=O)Cc2cccc(NC(=O)C3CCCN(C(=O)CCc4ccccc4)C3)c2)c1 (centres undefined) | -1.7
25 | COc1ccc(CNCCCNCc2ccc(OC)c(OC)c2)cc1OC | 3.08
26 | CCOc1cc(C=NNC(=O)CCCC(=O)NN=Cc2ccc(O)c(OCC)c2)ccc1O | 0.872
27 | COc1ccc(Br)cc1/C=N/Nc1ccc(S(=O)(=O)Nc2ccccc2C(=O)O)cc1[N+](=O)[O-] | 7.77
28 | O=C(NN=Cc1ccccc1O)NN=Cc1ccccc1O | -2.35
29 | O=C(NNC(=O)c1ccccc1O)c1ccccc1O | 3.01
30 | CCCN(CCC)S(=O)(=O)c1cc2c(cc1Br)CCN2C(=O)CC | 7.53
31 | CCOc1ccccc1NC(=S)C(=C([O-])c1ccc2c(c1)OCCO2)[n+]1ccc(CC)cc1 | -0.299
32 | COc1ccc(N=C2C=CC(=O)O2)cc1 | -0.507
33 | Cc1cccc(C=CC(=O)c2ccc(Cl)cc2)c1 | -1
34 | COc1ccc(CCNC(=O)COc2cc(C)cc3oc(=O)c(C)c(C)c23)cc1OC | 4.97
